Legend:
[1] = target: Dual specificity protein kinase CLK3 (Homo sapiens) (UniProt P49761); conditions: at 1 µM;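 note: each value is the mean inhibition of CLK3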
[2] = target: Dual specificity tyrosine-phosphorylation-regulated kinase 1A (Homo sapiens) (UniProt Q13627); conditions: at 0.1 µM
[3] = target: Dual specificity tyrosine-phosphorylation-regulated kinase 1A (Homo sapiens) (UniProt Q13627); conditions: at 1 µM
[4] = target: Dual specificity tyrosine-phosphorylation-regulated kinase 1B (Homo sapiens) (UniProt Q9Y463); conditions: at 0.1 µM
[5] = target: Dual specificity tyrosine-phosphorylation-regulated kinase 1B (Homo sapiens) (UniProt Q9Y463); conditions: at 1 µM
[6] = target: T1, Dual specificity tyrosine-phosphorylation-regulated kinase 2 (Homo sapiens) (UniProt Q92630); conditions: at 0.1 µM
T1 sequence (whole entry): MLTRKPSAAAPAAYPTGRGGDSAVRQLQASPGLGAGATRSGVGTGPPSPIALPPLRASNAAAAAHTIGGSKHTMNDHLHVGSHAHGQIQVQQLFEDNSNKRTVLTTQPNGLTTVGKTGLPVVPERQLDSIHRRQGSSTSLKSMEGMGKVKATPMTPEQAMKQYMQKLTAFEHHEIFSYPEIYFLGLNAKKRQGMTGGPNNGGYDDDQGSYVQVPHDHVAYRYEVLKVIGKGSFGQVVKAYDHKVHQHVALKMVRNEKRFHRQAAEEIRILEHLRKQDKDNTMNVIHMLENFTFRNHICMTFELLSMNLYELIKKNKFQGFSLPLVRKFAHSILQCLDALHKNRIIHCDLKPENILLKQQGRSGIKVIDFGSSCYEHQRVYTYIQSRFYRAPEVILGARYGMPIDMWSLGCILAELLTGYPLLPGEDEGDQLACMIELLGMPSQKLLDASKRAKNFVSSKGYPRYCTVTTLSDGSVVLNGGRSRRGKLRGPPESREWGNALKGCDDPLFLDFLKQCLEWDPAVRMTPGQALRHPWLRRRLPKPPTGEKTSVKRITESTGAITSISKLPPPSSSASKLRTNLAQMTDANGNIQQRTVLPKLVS

[7] = target: T1, Dual specificity tyrosine-phosphorylation-regulated kinase 2 (Homo sapiens); conditions: at 1 µM
[8] = target: Glycogen synthase kinase-3 alpha (Homo sapiens) (UniProt P49840); conditions: at 0.1 µM
[9] = target: Glycogen synthase kinase-3 alpha (Homo sapiens) (UniProt P49840); conditions: at 1 µM
[10] = target: Glycogen synthase kinase-3 beta (Homo sapiens) (UniProt P49841); conditions: at 0.1 µM
[11] = target: Glycogen synthase kinase-3 beta (Homo sapiens) (UniProt P49841); conditions: at 1 µM
[12] = target: Homeodomain-interacting protein kinase 1 (Homo sapiens) (UniProt Q86Z02); conditions: at 0.1 µM
[13] = target: Homeodomain-interacting protein kinase 1 (Homo sapiens) (UniProt Q86Z02); conditions: at 1 µM
[14] = target: T2, Homeodomain-interacting protein kinase 4 (Homo sapiens) (UniProt Q8NE63); conditions: at 0.1 µM
T2 sequence (whole entry): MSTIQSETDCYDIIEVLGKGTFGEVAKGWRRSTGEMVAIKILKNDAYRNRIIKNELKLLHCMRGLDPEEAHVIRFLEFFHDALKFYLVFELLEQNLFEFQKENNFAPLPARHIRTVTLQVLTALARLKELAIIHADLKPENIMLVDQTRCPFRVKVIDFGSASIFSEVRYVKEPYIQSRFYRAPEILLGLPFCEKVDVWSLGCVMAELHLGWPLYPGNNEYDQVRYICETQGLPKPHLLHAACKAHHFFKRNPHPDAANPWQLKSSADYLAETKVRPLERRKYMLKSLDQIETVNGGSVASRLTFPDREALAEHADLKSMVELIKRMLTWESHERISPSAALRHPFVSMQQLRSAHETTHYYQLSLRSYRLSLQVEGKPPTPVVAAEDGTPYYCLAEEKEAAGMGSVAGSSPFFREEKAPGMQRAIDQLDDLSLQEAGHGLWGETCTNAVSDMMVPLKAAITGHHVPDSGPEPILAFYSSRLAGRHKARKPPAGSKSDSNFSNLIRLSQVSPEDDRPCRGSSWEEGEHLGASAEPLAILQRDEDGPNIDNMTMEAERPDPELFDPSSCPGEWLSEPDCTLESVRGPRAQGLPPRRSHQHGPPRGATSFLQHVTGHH

[15] = target: T2, Homeodomain-interacting protein kinase 4 (Homo sapiens); conditions: at 1 µM
[16] = target: Mitogen-activated protein kinase 9 (Homo sapiens) (UniProt P45984); conditions: at 0.1 µM
[17] = target: Mitogen-activated protein kinase 9 (Homo sapiens) (UniProt P45984); conditions: at 1 µM
[18] = target: Mitogen-activated protein kinase 1 (Homo sapiens) (UniProt P28482); conditions: at 0.1 µM
[19] = target: Mitogen-activated protein kinase 1 (Homo sapiens) (UniProt P28482); conditions: at 1 µM
[20] = target: Mitogen-activated protein kinase 3 (Homo sapiens) (UniProt P27361); conditions: at 0.1 µM;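 note: each value is a mean inhibition figure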
Chain of Mitogen-activated protein kinase 3 (Homo sapiens) (P27361 whole entry): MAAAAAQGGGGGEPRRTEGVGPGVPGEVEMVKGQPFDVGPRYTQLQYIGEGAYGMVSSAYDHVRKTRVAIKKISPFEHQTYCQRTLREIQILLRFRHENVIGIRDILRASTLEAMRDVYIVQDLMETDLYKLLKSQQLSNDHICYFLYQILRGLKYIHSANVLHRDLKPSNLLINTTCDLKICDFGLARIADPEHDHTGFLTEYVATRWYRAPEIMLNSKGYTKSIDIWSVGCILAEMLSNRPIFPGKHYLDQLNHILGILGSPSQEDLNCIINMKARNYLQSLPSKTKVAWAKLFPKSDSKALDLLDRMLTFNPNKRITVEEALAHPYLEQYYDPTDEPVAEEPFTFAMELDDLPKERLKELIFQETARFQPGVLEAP

Chain of Glycogen synthase kinase-3 alpha (Homo sapiens) (P49840 2-483 limits assumed): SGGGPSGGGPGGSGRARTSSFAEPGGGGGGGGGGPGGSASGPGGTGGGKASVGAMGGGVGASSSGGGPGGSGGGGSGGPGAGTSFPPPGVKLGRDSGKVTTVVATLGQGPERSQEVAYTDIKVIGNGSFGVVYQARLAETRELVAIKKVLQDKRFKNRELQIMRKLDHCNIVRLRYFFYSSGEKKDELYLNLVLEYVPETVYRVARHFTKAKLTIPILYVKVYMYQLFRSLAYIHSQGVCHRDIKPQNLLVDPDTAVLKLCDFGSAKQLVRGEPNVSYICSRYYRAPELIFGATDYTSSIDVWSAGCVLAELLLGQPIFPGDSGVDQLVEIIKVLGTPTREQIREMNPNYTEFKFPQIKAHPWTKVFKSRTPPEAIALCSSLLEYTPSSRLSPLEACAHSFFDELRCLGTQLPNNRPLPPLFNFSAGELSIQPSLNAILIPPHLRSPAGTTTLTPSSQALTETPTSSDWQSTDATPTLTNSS
Chain of Dual specificity tyrosine-phosphorylation-regulated kinase 1B (Homo sapiens) (Q9Y463 whole entry, looked up): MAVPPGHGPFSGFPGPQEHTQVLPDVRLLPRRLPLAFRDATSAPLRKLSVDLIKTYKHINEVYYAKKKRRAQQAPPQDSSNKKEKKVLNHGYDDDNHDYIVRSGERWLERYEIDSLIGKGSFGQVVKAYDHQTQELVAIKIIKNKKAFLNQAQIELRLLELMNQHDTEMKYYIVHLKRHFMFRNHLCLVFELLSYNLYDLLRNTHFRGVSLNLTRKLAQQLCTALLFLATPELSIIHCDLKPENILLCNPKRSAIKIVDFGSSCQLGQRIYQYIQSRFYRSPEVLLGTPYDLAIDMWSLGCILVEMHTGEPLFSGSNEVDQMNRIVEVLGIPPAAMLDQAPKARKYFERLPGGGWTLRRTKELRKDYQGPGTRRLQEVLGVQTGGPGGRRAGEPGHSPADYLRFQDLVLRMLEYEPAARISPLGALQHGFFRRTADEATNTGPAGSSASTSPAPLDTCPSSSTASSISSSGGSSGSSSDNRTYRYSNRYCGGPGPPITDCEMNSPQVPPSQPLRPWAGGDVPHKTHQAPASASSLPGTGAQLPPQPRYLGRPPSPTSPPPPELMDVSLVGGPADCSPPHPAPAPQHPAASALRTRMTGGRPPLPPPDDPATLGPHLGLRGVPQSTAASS
Chain of Dual specificity protein kinase CLK3 (Homo sapiens) (P49761 whole entry, looked up): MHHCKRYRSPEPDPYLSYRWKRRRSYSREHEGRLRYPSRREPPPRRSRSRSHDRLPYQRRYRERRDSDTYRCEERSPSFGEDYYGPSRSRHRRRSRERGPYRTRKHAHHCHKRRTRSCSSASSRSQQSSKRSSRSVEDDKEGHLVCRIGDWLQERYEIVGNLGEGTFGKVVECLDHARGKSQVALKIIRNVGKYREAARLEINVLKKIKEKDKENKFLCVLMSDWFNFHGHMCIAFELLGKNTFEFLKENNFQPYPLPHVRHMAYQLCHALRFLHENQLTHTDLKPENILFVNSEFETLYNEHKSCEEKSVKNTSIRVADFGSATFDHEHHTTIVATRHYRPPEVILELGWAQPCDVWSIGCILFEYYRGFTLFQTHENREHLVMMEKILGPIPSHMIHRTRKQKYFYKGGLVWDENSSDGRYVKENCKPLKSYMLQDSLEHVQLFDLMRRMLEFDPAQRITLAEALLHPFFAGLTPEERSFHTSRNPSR
Chain of Mitogen-activated protein kinase 1 (Homo sapiens) (P28482 whole entry): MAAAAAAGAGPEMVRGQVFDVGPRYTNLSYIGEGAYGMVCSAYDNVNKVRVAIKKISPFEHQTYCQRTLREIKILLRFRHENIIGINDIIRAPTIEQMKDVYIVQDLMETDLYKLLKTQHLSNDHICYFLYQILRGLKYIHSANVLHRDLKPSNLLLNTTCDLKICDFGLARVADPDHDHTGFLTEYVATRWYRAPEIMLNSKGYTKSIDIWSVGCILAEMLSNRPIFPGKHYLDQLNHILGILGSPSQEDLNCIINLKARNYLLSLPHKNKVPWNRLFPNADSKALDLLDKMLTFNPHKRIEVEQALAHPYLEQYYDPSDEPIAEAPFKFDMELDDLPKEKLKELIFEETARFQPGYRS
Chain of Glycogen synthase kinase-3 beta (Homo sapiens) (P49841 whole entry, looked up): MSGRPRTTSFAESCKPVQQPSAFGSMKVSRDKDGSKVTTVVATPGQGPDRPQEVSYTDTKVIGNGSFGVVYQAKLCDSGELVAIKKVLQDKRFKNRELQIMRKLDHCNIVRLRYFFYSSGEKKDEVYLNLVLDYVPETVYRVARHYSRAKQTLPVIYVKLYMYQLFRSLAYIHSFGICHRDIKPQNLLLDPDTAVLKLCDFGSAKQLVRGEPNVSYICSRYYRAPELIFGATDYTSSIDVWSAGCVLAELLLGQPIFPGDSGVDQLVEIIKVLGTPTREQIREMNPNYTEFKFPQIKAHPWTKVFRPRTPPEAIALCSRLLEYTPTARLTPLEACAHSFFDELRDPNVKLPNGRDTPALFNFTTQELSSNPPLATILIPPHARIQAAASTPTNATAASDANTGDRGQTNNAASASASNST
Chain of Mitogen-activated protein kinase 9 (Homo sapiens) (P45984 whole entry, looked up): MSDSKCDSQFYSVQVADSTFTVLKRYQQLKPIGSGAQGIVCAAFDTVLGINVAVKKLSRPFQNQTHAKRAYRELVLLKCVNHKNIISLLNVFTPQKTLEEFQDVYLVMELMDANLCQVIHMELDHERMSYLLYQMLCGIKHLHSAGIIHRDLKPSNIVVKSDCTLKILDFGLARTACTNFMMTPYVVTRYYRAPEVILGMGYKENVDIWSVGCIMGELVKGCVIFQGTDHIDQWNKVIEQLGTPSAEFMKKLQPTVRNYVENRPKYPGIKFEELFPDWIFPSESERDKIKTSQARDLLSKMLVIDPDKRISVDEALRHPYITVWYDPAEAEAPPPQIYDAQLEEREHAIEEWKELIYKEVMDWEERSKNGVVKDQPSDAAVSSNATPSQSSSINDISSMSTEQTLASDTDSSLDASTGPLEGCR
Chain of Homeodomain-interacting protein kinase 1 (Homo sapiens) (Q86Z02 whole entry, looked up): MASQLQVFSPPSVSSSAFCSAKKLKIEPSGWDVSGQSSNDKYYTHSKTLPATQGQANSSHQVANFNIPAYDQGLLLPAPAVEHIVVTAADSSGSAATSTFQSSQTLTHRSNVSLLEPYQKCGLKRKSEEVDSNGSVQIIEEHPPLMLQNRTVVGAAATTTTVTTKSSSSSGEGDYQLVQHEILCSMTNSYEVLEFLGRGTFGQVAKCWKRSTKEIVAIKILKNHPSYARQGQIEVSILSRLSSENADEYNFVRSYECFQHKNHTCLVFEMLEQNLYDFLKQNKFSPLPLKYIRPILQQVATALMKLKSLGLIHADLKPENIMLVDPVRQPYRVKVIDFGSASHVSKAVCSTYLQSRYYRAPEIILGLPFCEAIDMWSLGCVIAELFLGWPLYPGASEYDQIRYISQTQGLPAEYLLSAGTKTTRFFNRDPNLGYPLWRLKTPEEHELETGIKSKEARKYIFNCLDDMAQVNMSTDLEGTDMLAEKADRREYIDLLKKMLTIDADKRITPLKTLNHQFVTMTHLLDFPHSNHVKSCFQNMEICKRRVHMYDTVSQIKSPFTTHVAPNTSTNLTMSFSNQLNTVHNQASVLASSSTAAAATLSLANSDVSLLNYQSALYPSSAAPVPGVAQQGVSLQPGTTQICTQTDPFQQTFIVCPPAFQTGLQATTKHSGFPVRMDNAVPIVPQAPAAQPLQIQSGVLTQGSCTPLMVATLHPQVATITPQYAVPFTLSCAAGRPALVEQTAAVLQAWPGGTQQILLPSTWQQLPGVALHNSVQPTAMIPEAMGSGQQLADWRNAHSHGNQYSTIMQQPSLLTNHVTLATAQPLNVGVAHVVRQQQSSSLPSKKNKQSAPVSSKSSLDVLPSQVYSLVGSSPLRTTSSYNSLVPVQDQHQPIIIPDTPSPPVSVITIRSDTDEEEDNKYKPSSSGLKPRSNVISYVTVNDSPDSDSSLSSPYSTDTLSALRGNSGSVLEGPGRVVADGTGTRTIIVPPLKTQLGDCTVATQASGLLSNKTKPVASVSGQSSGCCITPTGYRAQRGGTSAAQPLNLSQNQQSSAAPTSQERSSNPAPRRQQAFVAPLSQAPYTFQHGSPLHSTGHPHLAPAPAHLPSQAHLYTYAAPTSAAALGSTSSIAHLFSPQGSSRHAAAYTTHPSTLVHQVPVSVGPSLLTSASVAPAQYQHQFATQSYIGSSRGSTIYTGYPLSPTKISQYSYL

Row | SMILES | inhibition [1] | inhibition [2] | inhibition [3] | inhibition [4] | inhibition [5] | inhibition [6] | inhibition [7] | inhibition [8] | inhibition [9] | inhibition [10] | inhibition [11] | inhibition [12] | inhibition [13] | inhibition [14] | inhibition [15] | inhibition [16] | inhibition [17] | inhibition [18] | inhibition [19] | inhibition [20]
1 | FC(F)(F)c1cccc(-c2nn3ncccc3c2-c2ccnc(Nc3ccc4c(c3)OCCO4)n2)c1 | 0.79% | 1.23% | 2.77% | 0.78% | 0.83% | 2.54% | 3.26% | 5.83% | 22.4% | 5.36% | 33.3% | -2.65% | 3.4% | -0.63% | 3.75% | 4.15% | 20.4% | 1.58% | 4.01% | 1.85%
2 | COc1ccc2[nH]c3c4[nH]c5ccc(OC)cc5c4c4c(c3c2c1)C(=O)NC4=O | 4.44% | 10.1% | 43.1% | 2.55% | 26.1% | 6.81% | 29% | 1.75% | 6.24% | 3.92% | 14.7% | 5.17% | 20.7% | 4.28% | 22.8% | 4.65% | 21.7% | 3.5% | 5.44% | 4.93%
3 | CC(C)(CO)CNC(=O)c1ccc2c(c1)/C(=N/Nc1ccc(S(N)(=O)=O)cc1)C(=O)N2 | 9.15% | -0.06% | 7.83% | -0.36% | 1% | 0.82% | 9.64% | 23.2% | 65.2% | 22.4% | 66.8% | -4.78% | 13.1% | -0.55% | 4.55% | -0.59% | 8.39% | 8.62% | 42.1% | 1.78%
4 | COc1cc(/C=N/Nc2ncnc3[nH]ncc23)ccc1O | 13.2% | 12.5% | 45.1% | 6.29% | 31.6% | 7.46% | 44.8% | 9.63% | 41.7% | 7% | 24.5% | 9.37% | 39.4% | 5.91% | 23% | 1.89% | 5.5% | 3.68% | 4.72% | 2.18%
5 | CN1CCC(n2cnc(-c3ccc(F)cc3)c2-c2ccnc(Nc3ccccc3)n2)CC1 | 0.59% | 1.28% | 2.82% | 0.22% | 0.48% | 1.36% | 3.27% | 3.08% | 12.7% | 4.95% | 34.3% | 2.6% | 0.41% | 0.08% | 7.29% | 28% | 74.7% | 2.4% | 5.02% | 3.96%
6 | CC1=C(C(=O)Nc2cc(Cl)c3[nH]ncc3c2)C(c2ccc(C(F)(F)F)cc2)CC(=O)N1 (stereo not given) | 1.64% | 1.66% | 2.44% | -1.21% | -0.06% | 2.57% | 2.68% | 0.24% | -1.53% | 0.14% | 2.19% | -0.91% | -0.78% | -0.54% | 2.16% | 3.86% | 2.16% | 7.37% | 35.4% | 6.64%
7 | COc1cc(Nc2nccc(Nc3ccc4c(C)n[nH]c4c3)n2)cc(OC)c1OC | 6.44% | 0.88% | 7.54% | 2.83% | 5.43% | 1.95% | 4.25% | 2.79% | 17.3% | 2.73% | 16.1% | -0.29% | 1.88% | 1.59% | 3.91% | 2.22% | 13.6% | 0.66% | 3.16% | 1.57%

From ChEMBL document CHEMBL1961873, “Compounds: GSK PKIS; Assays: Nanosyn kinase panel” (2012)
